Shown are actives, neighbours in structure and some others; about 3.8% of the full set was active somewhere.
ERa coact inh: ERα–SRC-1 coactivator interaction inhibitors, primary screen, biochemical, TR-FRET, ERα LBD, estradiol-bound; Estrogen receptor (Homo sapiens), P03372; TR-FRET ER-alpha LBD / SRC-1 peptide; inhibition, % at 25.6 µM; 1.7% of 86,000 active; AID 629, 2007; in the data active = inhibition above about 50%;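 note: 0% = receptor plus peptide control and 100% = peptide only without receptor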
MT1-MMP txn act: MT1-MMP promoter reporter activation – cell-based, luciferase luminescence, primary screen; HT1080 MT1-MMP promoter luciferase reporter, overnight; stronger effect = higher value; activation factor at 10 µM; 0.16% of 86,000 active; AID 750, 2007;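 active = activation factor of at least 2 for MT1-MMP transcription at 10 µM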
hDAT+cocaine: changed hDAT dopamine uptake under cocaine IC80, either direction, primary screen, cocaine antagonist project, cell-based, LLC-PK1 hDAT, [14C]-dopamine uptake, MLSMR; 1.3% of 110,000 active; AID 449768, 2010; B-score at 10 µM; Sodium-dependent dopamine transporter (Homo sapiens), Q01959; LLC-PK1 hDAT cells, [14C]-dopamine uptake with cocaine IC80; actives deviate in either direction;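 active = Z score or B-score, a plate-position-corrected score, falls beyond the plate's 99.7% confidence bounds, in either direction; inactive = both scores lie inside the 99.7% bounds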;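 note: scored against the spread of the other compound wells on the same plate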
ERa coact pot: enhancers of ERα–SRC-1 coactivator binding, primary screen, biochemical, TR-FRET, ERα LBD, low estradiol | Estrogen receptor (Homo sapiens), P03372 | TR-FRET ERalpha-LBD/SRC-Cy5 coactivator binding, 2 h; 100 = basal binding, no effect | coactivator binding (% of control), % at 25.6 µM | 1.3% of 86,000 active | AID 639, 2007; in the data active = activity above about 200%;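 note: binding measured in presence of low estradiol as agonist stimulus; 0% = peptide alone without receptor and 100% = receptor with peptide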
ERb SRC1 inh: inhibitors of ERβ-SRC1 coactivator interaction, primary screen, biochemical, TR-FRET, ERβ LBD, SRC-1 peptide; inhibition, % at 25.6 µM; TR-FRET ER-beta LBD / SRC1-Cy5 peptide binding; receptor agonist-loaded with 1 µM estradiol; Estrogen receptor beta (Homo sapiens), Q92731; 1.3% of 86,000 active;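 active = compounds whose percent inhibition of the receptor-coactivator binding signal exceeds about 50% in the single-dose screen, limit read from the data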;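 note: 0% = receptor plus peptide wells without compound and 100% = peptide-only wells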
Target sequence (Q92731 whole entry, looked up, the tested form may be a part): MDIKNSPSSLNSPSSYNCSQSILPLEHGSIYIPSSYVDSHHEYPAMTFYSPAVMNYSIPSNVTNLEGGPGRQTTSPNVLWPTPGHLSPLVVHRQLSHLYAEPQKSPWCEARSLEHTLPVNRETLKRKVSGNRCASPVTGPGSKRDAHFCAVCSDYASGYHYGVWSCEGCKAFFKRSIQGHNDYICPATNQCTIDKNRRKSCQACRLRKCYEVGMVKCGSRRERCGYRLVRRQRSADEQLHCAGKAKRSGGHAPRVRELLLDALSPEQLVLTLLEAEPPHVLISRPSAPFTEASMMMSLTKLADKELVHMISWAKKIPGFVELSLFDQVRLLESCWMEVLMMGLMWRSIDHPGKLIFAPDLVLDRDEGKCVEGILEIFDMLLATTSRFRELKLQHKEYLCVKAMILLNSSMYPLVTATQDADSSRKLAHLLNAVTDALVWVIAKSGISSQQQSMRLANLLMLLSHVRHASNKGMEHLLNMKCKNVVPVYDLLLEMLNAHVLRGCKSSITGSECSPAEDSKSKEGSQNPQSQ
* = called active by the depositor; nt = not tested or not shown; [ ] = dose if it differs, or a comment.

SMILES	ERa coact inh	MT1-MMP txn act	hDAT+cocaine	ERa coact pot	ERb SRC1 inh
CCc1c2c(nc3ccc(OC)cc13)OC(CC)C2 (stereo not drawn)	nt	1.1	nt	nt	nt
COc1ccc(C2=NOC(C)(c3nnc(-c4ccc(Cl)cc4)o3)C2)cc1 (stereo not drawn)	nt	nt	0.31	nt	nt
COc1ccc(-c2nnc(SCC(=O)NCc3ccco3)o2)cc1	22	1.1	-0.81	69	20
COc1cc(CCC(O)CC(=O)CCc2ccccc2)ccc1O (stereo not drawn)	nt	nt	0.76	nt	nt
COc1cccc(/C=C2\N=C(c3c(-c4ccccc4)noc3C)OC2=O)c1OC	68*	1.1	0.087	87	39
O=C(O)c1ccc2c(c1)OCCO2	77*[fluorescence artefact?]	1.2	0.011	110	3
COc1ccc(-c2nc(Cn3c(SCc4ccccc4F)nc4ccncc43)c(C)o2)cc1	-2	nt	0.27	458*[fluorescence artefact?]	21
CCc1c2c(nc3ccc(N(C)C)cc13)-c1cccc(=O)n1C2	nt	1	nt	nt	nt
O=C(Nc1ccc(Br)cc1)C(c1ccccc1)c1ccccc1	nt	nt	-0.46	nt	nt
O=P(N[C@@H](c1ccccc1)[C@@H]1C[C@H]1CCO)(c1ccccc1)c1ccccc1	nt	1.3	nt	nt	nt
CSc1ccc(-c2nnn(Cc3ccccn3)n2)cc1	6	2*	0.22	109	-3
Cc1nc2ccccc2c(=O)n1/N=C/c1ccc(N(C)C)cc1	-3	1.3	0.27	94	4
O=C(c1ccc(Br)o1)N1CCN(c2ccccn2)CC1	-35	1.1	2.4*	118	-26
CCCCC1C(=O)N(c2ccccc2)N(c2ccccc2)C1=O	92*	1.1	0.1	16	83*[fluorescence artefact?]
COc1ccc(S(=O)(=O)n2nc(OC(=O)c3cccs3)cc2NC(=O)c2cccs2)cc1	nt	nt	-0.0038	nt	nt
Cc1ccc(SCC(=O)Nc2cccc(NC(=O)c3ccco3)c2)cc1	nt	nt	0.75	nt	nt
CCCCCCCC(=O)N/N=C(\C)c1cccnc1	-2	1.3	-0.44	123	-2
CCCCCc1c2c(cc(O)c1C(=O)O)OC(=O)c1c(cc(OC)cc1C(=O)CCCC)O2	nt	nt	5.3*	nt	nt
COC(=O)c1[nH]c2ccc(C)cc2c1NC(=O)CN1CCN(C(=O)c2ccccc2)CC1	-11	1.1	2.7*	90	4
CN1[C@@H]2CC[C@H]1CC(OC(=O)C(CO)c1ccccc1)C2 (stereo partly drawn)	nt	nt	0.71	nt	nt
CCC(C)(C)n1nnnc1C(c1ccc2ncccc2c1)N1CCN2CCCC2C1 (stereo not drawn)	-11	1.1	1.3	127	2
COc1ccc(OC)c(-c2cc(C(=O)Nc3cc(C)on3)no2)c1	35	1.2	-1.8	245*[fluorescence artefact?]	33
COc1ccccc1NC(=O)c1cc2ccccc2o1	-8	2*	0.34	89	-4
Cc1cc(N2C(=O)C3CC=CC(C)C3C2=O)no1 (stereo not drawn)	13	1	-9.4*	69	31
COC(=O)C1=C(C)N(CC2CC2)C(=O)N[C@H]1c1ccccc1	nt	nt	-0.14	nt	nt
SMILES	ERa coact inh	MT1-MMP txn act	hDAT+cocaine	ERa coact pot	ERb SRC1 inh
Cc1ccc(NCc2nnc(SCCN3CCCCC3)n2CC2CCCO2)cc1Cl (stereo not drawn)	-5	1	2.4*	106	2
Cc1ccc(/C(N)=N/OC(=O)C23CC4CC(CC(C4)C2)C3)cc1	nt	nt	-7.1*	nt	nt
COc1ccc(-c2nnc(SCC(=O)NC(=O)NCc3ccccc3)o2)cc1	21	1.3	-0.11	312*[fluorescence artefact?]	8
COC(=O)c1ccc(OC)c(CSc2nnc(-c3ccc(C)cc3)o2)c1	36	1.1	nt	455*[fluorescence artefact?]	14
O=C(Cc1ccccc1)Nc1cc(C(=O)c2ccccc2)ccc1N1CCOCC1	11	nt	2.2	75	9
O=C(Cc1ccccc1)NCC(=O)OCC(=O)c1cccs1	nt	nt	-0.78	nt	nt
C=C1CCN([C@@H](CC(C)C)C(=O)NCCC(C)C)S(=O)(=O)c2ccccc21	nt	nt	-0.6	nt	nt

Screening data (PubChem)
